In ChEMBL document CHEMBL3988442, “University of Dundee, Small-Polar-MMV Screening Library” (2021):
About 1,000 (1.4%) of roughly 69,000 compounds showed an effect of 50% or more. This is one part of a sample in which strong results are shown more often than they occur.

Tested on: Leishmania donovani
Assay: Leishmania intramacrophage assay
Format: functional, organism-based
Design: scale not given: in the data most compounds retested in dose-response had high values

`CCn1c(NCc2ccco2)nc2c(C)nn(C)c2c1=O` was tested, and the “Percent Effect” value (30 µM, 30.03 µM) was 16.24%.
In the case of `Cc1cc(CN2CCN(C(C)C)C(CCO)C2)[nH]n1` (centres undefined), the “Percent Effect” value (30.3 µM, […]) was 0.4197%.
`c1ccc(Cc2nnc([C@H]3CCN(C4CCCCC4)C3)o2)cc1` was tested, and the “Percent Effect” value (30.3 µM, […]) was 11.62%.
For `COc1ccccc1-n1nc(CC(C)C)nc1CSc1nnc(N)s1`, the “Percent Effect” value (30.3 µM, […]) was 13.73%.
For `CN(C)C(=O)COC[C@]12COC[C@H]1CN(C1CCCC1)C2.O=C(O)C(F)(F)F`, the “Percent Effect” value (30.3 µM, […]) was 40.35%.
With `CC(C)(C)NC(=O)CN1CCNCC1.Cl.Cl` the “Percent Effect” value (30.3 µM, […]) was 11.16%.
In the case of `O=C(O)C(F)(F)F.O=C1CC2(CCN(CC3CC3)C2)CN1c1ccc2c(c1)OCO2` (centres undefined), the “Percent Effect” value (30 µM, 30.03 µM) was 25.29%.
In the case of `Cc1c(C(C)N)cnn1-c1cccc2ccccc12` (centres undefined), the “Percent Effect” value (30.3 µM, […]) was 22.69%.
With `Cc1ccc(-c2noc(CCC(=O)NC(C)Cn3cccn3)n2)cc1` (centres undefined) the “Percent Effect” value (30.3 µM, […]) was 22.16%.
With `Cn1cc(NS(=O)(=O)c2ccc(C(F)(F)F)cc2)ccc1=O` the “Percent Effect” value (30 µM) was -2.5%.
In the case of `Cc1ccc(S(=O)(=O)Nc2ccc(=O)n(C)c2)cc1`, the “Percent Effect” value (30 µM, 30.03 µM) was 54.33%.
With `CCCc1ccc(S(=O)(=O)Nc2ccc(=O)n(C)c2)cc1` the “Percent Effect” value (30 µM) was 20.55%.
For `CCN1CC2(CC1=O)CN(Cc1ccoc1)CCN(C(=O)C(C)C)C2` (centres undefined), the “Percent Effect” value (30.3 µM, […]) was 8.034%.
`O=C(c1ccc(Br)o1)N1CCN(Cc2ccc(OC(F)(F)F)cc2)CC1` was tested, and the “Percent Effect” value (30 µM, 30.03 µM) was 31.07%.
In the case of `CN(CC(=O)Nc1cccc(F)c1)Cc1nc(N)nc(N(C)C)n1`, the “Percent Effect” value (30.3 µM, […]) was 21.77%.
`CN(CCc1cccc2ccccc12)Cc1nc(N)nc(N(C)C)n1` was tested, and the “Percent Effect” value (30.3 µM, […]) was 94.18%.
In the case of `CN(Cc1nc(N)nc(N(C)C)n1)Cc1cccc2ccccc12`, the “Percent Effect” value (30.3 µM, […]) was 1.643%.
For `Cc1ccc(CN2CCCC3(CCN(S(C)(=O)=O)C3)C2)o1.O=C(O)C(F)(F)F` (centres undefined), the “Percent Effect” value (30 µM, 30.03 µM) was 4.141%.
For `COCc1cc(NCCCSc2nnc(C)s2)ncn1`, the “Percent Effect” value (30.3 µM, […]) was 26.84%.
In the case of `Cc1nnc(SCCCNc2cc(C3CC3)ncn2)s1`, the “Percent Effect” value (30.3 µM, […]) was 31.22%.
For `COc1cc(NCCCSc2nnc(C)s2)ncn1`, the “Percent Effect” value (30.3 µM, […]) was 57.45%.
For `Cc1nnc2n1CCN(C(=O)COCCOc1ccccc1)C2`, the “Percent Effect” value (30 µM, 30.03 µM) was 16.55%.
With `Cc1cc(CN2CCCC(C)(CO)C2)ccc1F` (centres undefined) the “Percent Effect” value (30 µM, 30.03 µM) was 31.69%.
With `Cc1nc(C)n(CC2CN(Cc3noc(C4CC4)n3)CCO2)n1` (centres undefined) the “Percent Effect” value (30.3 µM, […]) was -6.202%.
In the case of `Cc1cnc(CCNC(=O)C2CCN(S(=O)(=O)c3ccc(F)cc3)C2)s1` (centres undefined), the “Percent Effect” value (30.3 µM, […]) was 33.75%.
With `COCCN1CCC(CN(CC2CCCO2)C(=O)COC)CC1` (centres undefined) the “Percent Effect” value (30 µM, 30.03 µM) was -10.91%.
`COCCN1CCC(CN(CC2CCCO2)C(=O)Cn2cccn2)CC1` (centres undefined) was tested, and the “Percent Effect” value (30.3 µM, […]) was 58.18%.
`COCCN1CCC(CN(CC2CCCO2)C(=O)Cc2cccs2)CC1` (centres undefined) was tested, and the “Percent Effect” value (30.3 µM, […]) was 8.21%.
With `Cc1nc(NC(=O)N2CCCC(C(C)(C)O)C2)nn1C` (centres undefined) the “Percent Effect” value (30.3 µM, […]) was -6.912%.
With `O=C(C1CC2(CCNCC2)CN1)N1CCN(c2ccccc2)CC1` (centres undefined) the “Percent Effect” value (30.3 µM, […]) was -6.874%.
`Cc1cccc(N2CCN(C(=O)C3CC4(CCNCC4)CN3)CC2)n1` (centres undefined) was tested, and the “Percent Effect” value (30.3 µM, […]) was 82.82%.
`Cc1cnccc1N1CCN(C(=O)C2CC3(CCNCC3)CN2)CC1` (centres undefined) was tested, and the “Percent Effect” value (30.3 µM, […]) was -56.52%.
`Cc1cccc(-c2nc(C)nn2CN2CCC3(CC2)OCCO3)c1` was tested, and the “Percent Effect” value (30.3 µM, […]) was -6.145%.
With `CCCc1nnc(SCc2cc(=O)n3c4c(sc3n2)CCCC4)[nH]1` the “Percent Effect” value (30.3 µM, […]) was 1.73%.
`CCc1nnc(SCc2cc(=O)n3c4c(sc3n2)CCCC4)[nH]1` was tested, and the “Percent Effect” value (30.3 µM, […]) was 54.93%.
`Cc1nnc(SCc2cc(=O)n3c4c(sc3n2)CCCC4)[nH]1` was tested, and the “Percent Effect” value (30.3 µM, […]) was 36.41%.
With `CN[C@@H]1CCC[C@@H](Oc2ccccc2Oc2ccc(C)cc2)[C@@H]1O` the “Percent Effect” value (30.3 µM, […]) was 98.74%.
For `COCC1CCN(S(=O)(=O)N2C[C@H](c3ccccc3)[C@@H](N)C2)CC1`, the “Percent Effect” value (30.3 µM, […]) was 12.44%.
In the case of `Cc1occc1C(=O)N1C[C@@H](C(=O)N2CCCCO2)C[C@H]2OCC[C@H]21`, the “Percent Effect” value (30.3 µM, […]) was 22.98%.
With `CN(CC(=O)Nc1cc(C(C)(C)C)n[nH]1)S(C)(=O)=O` the “Percent Effect” value (30.3 µM, […]) was -19.26%.
In the case of `CN(CC(=O)Nc1cc(CC2CCCCC2)n[nH]1)S(C)(=O)=O`, the “Percent Effect” value (30.3 µM, […]) was 66.78%.
In the case of `CN(CC(=O)Nc1cc(-c2cc(Cl)cc(Cl)c2)[nH]n1)S(C)(=O)=O`, the “Percent Effect” value (30.3 µM, […]) was 5.087%.
In the case of `Cc1nc(CN2CCCC2c2c(C)nn(C)c2Cl)no1` (centres undefined), the “Percent Effect” value (30 µM, 30.03 µM) was 17.3%.
With `CN(C)Cc1cc(C2CCCCN2S(=O)(=O)Cc2ccccc2)nn1C.Cl` (centres undefined) the “Percent Effect” value (30.3 µM, […]) was -6.731%.
`CC(NCC(N)=O)c1c(F)cccc1Cl` (centres undefined) was tested, and the “Percent Effect” value (30.3 µM, […]) was 61.56%.
For `CNC(=O)NC(C)c1c(F)cccc1Cl` (centres undefined), the “Percent Effect” value (30.3 µM, […]) was -84.02%.
With `CC(C)NC(=O)CNC(C)c1c(F)cccc1Cl` (centres undefined) the “Percent Effect” value (30.3 µM, […]) was -24.44%.
For `Cn1c(-c2ccccc2Cl)nc2cc(C(=O)NCC3(CO)CC3)cnc21`, the “Percent Effect” value (30.3 µM, […]) was 6.788%.
For `O=c1n(CCNCc2cccc3ccccc23)nc2ccccn12`, the “Percent Effect” value (30.3 µM, […]) was 37.73%.
In the case of `CCC(O)c1nc2c([nH]1)CC(C)(C)CNC2=O` (centres undefined), the “Percent Effect” value (30.3 µM, […]) was 4.98%.
`Cn1ncc2c1C(COCC1CC1)CN(Cc1ccoc1)C2` (centres undefined) was tested, and the “Percent Effect” value (30 µM, 30.03 µM) was 18.09%.
`O=C(NCCc1ccccc1)NCCN1CCC(c2cccs2)CC1` was tested, and the “Percent Effect” value (30.3 µM, […]) was 51.71%.
With `CC(=O)NCCN1CCC(c2cccs2)CC1` the “Percent Effect” value (30 µM, 30.03 µM) was 14.89%.
In the case of `O=C(NCCN1CCC(c2cccs2)CC1)Nc1cccs1`, the “Percent Effect” value (30 µM, 30.03 µM) was 29.53%.
In the case of `COCC(=O)NC1CC2(CCN(Cc3ccco3)CC2)c2ccccc21.O=C(O)C(F)(F)F` (centres undefined), the “Percent Effect” value (30 µM, 30.03 µM) was -18.66%.
For `CCOCC1CCN(C(=O)Nc2ccc(-c3csnn3)cc2)C1` (centres undefined), the “Percent Effect” value (30.3 µM, […]) was -4.056%.
For `CCCC(=O)NC1CCN(c2ccccc2S(=O)(=O)CC)CC1`, the “Percent Effect” value (30 µM) was -8.378%.
With `Cc1ccc(NCC2(O)CCNCC2)cc1C` the “Percent Effect” value (30.3 µM, […]) was -19.76%.
In the case of `Cc1ccc(C)c(N2CCN(CC3(O)CCNC3)CC2)c1` (centres undefined), the “Percent Effect” value (30.3 µM, […]) was 98.99%.
In the case of `CCOc1ccccc1N1CCN(CC2(O)CCCNC2)CC1` (centres undefined), the “Percent Effect” value (30.3 µM, […]) was 12.99%.
`Cc1ccccc1N1CCCN(CC2(O)CCCNC2)CC1` (centres undefined) was tested, and the “Percent Effect” value (30.3 µM, […]) was 97.82%.
In the case of `CSCC(=O)N1CCCN(c2ccccc2C)CC1`, the “Percent Effect” value (30 µM, 30.03 µM) was 12.81%.
In the case of `Cc1ccc(C2(CN3CCN(c4ncccn4)CC3)CCNCC2)nc1`, the “Percent Effect” value (30.3 µM, […]) was -2.357%.
`OC(CNCCc1nnc2ccccn12)c1ccc2c(c1)OCO2` (centres undefined) was tested, and the “Percent Effect” value (30.3 µM, […]) was 14.08%.
In the case of `CCn1c(CN2CCCC2)nnc1C1CCN(Cc2ccc(C)o2)CC1`, the “Percent Effect” value (30 µM, 30.03 µM) was 43.06%.
For `CC[C@@]1(O)CCN(C(=O)CCSCc2ccc(F)cc2)C[C@H]1O`, the “Percent Effect” value (30.3 µM, […]) was -8.433%.
`CCc1cnc(CN(C)C2CCN(CC3CCN(C(C)=O)CC3)C2)o1` (centres undefined) was tested, and the “Percent Effect” value (30.3 µM, […]) was 21.9%.
With `CCc1cnc(CN(C)C2CCN(CC3CCC3)C2)o1` (centres undefined) the “Percent Effect” value (30.3 µM, […]) was 50.08%.
With `CCc1cnc(CN(C)C2CCN(CC3CCOCC3)C2)o1` (centres undefined) the “Percent Effect” value (30.3 µM, […]) was 46.35%.
